# CYP2C19 act = cytochrome P450 2C19 (human) activation. P33261. recombinant CYP2C19, luciferin-H EGE luminescence; hits give high values; 0 = fully inhibited enzyme, 1 = untreated enzyme. activation factor at 5 µM. 96,000 tested, under 10 active. AID 1025;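 active means activation factor of at least 2 at 5 µM in the primary screen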;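 further: 0 = wells with 2.5 mM tranylcypromine and 1 = vehicle-only wells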
# MRP-1 activ = MRP-1 activation; viability increase, % at 10 µM; 140,000 compounds, 0.61% hits; H69AR cells + doxorubicin, viability rescue, CellTiter-Glo;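 active means viability gain under doxorubicin at or above a set limit, the compound median plus 3 SD, cut at about 4.7% in these data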;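 further: MRP-1 overexpressing cells given doxorubicin 25 µM after compound pretreatment; 18-22 h compound pretreatment then 72 h with doxorubicin before readout; 0% = doxorubicin-only wells and 100% = vehicle-treated cells without doxorubicin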
# MRP reversal = MRP-mediated drug resistance reversal; H69AR cells + 2 uM doxorubicin, CellTiter-Glo, 72 h; differential viability (reversal), % at 10 µM; 85,000 compounds, 0.04% hits;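 active means viability drop by adding the cancer drug above about 55%, with treated viability meeting a 40% cutoff, limit read from the data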;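 further: viability without doxorubicin minus viability with 2 µM doxorubicin for each compound; larger differential means the compound sensitizes cells more to doxorubicin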
# CYP2C9 act = increases human cytochrome P450 2C9 activity | P11712 | recombinant CYP2C9, luciferin-H conversion, luminescence; hits give high values; factor 1 = untreated enzyme, 0 = blocked | activation factor at 5 µM | 96,000 compounds, 1.4% hits;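 active means activation factor of 2 or more for CYP2C9 at a 5 µM dose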;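 further: 0 = sulfaphenazole-blocked wells and 1 = vehicle-only wells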
# Target sequence (P11712 whole entry, looked up): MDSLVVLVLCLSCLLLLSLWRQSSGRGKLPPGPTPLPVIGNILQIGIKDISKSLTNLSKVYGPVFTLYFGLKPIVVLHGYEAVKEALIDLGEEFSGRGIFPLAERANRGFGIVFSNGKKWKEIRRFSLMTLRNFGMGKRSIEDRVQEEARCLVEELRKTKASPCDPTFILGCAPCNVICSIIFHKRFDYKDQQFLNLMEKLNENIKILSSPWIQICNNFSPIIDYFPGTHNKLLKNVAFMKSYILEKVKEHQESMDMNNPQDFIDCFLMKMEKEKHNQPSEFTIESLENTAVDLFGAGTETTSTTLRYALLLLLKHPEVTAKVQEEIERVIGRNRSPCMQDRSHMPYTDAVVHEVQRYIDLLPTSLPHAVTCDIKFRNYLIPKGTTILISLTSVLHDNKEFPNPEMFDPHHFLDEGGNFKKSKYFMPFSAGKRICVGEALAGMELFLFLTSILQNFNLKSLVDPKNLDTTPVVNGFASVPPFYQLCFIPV
# CYP2C9 inhib = inhibitors of human CYP2C9. CYP2C9 Supersomes, luciferin-H conversion, luminescence. inhibition, % at 5 µM. 96,000 compounds, 20% hits;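 active means blocking of liver enzyme CYP2C9 beyond about 50% at 5 µM, limit read from the data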
# CYP2C19 inh = inhibitors of human CYP2C19; P33261; CYP2C19 Supersomes, luciferin-H EGE luminescence, 30 min; inhibition, % at 5 µM; 96,000 compounds, 21% hits; AID 778;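 active means CYP2C19 inhibition above a set limit at 5 µM in the primary screen, cut at about 50% in these data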;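 further: plate controls were negative control wells for no effect and 2.5 mM tranylcypromine positive control for full effect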
# * hit, by the source's call; . = no result given. Rows were chosen to be rich in hits. Some 21% of all compounds tested hit in one or more screens of this group.
SMILES,CYP2C19 act,MRP-1 activ,MRP reversal,CYP2C9 act,CYP2C9 inhib,CYP2C19 inh
Cn1cnnc1Sc1nc2ccccc2nc1NS(=O)(=O)c1ccccc1,0.9,1,-1,0,97*,7
O=C(O)c1n[nH]c2c1CCCCC2,1,0,2,0.8,16,4
CC(C)NC(=O)CCS(=O)(=O)c1ccc(Br)s1,0.6,-2,5,0.9,7,38
COc1cccc(C2=NOC(C(=O)NCc3ccccc3)C2)c1 (stereo not drawn),0.5,-5,-24,1.2,-24,50*
Cc1ccc(C)c(-n2c(SCC(=O)Nc3nnc(C)s3)nnc2-c2ccoc2C)c1,0.7,-2,-21,0.7,29,25
OCCCc1nc2n(n1)C(c1ccccc1)C=C(c1ccc(F)cc1)N2 (stereo not drawn),.,-4,-6,.,.,.
CCn1c(C)nc2cc(C(=O)NNC(=O)CCC3CCCC3)ccc21,.,1,.,.,.,.
O=C(CCNS(=O)(=O)c1ccc(Br)s1)NC1CCCC1,0.9,0,8,2.1*,-108,13
Cc1ccc(OCCOCCOc2cccc3cccnc23)c(Br)c1,.,-3,.,.,.,.
CCOC(=O)Cc1csc(NC(=O)CSc2nnc(-n3nc(C)cc3C)c3ccccc23)n1,0.2,-5,5,0.1,92*,79*
O=C(CSc1ncn[nH]1)N1N=C2/C(=C/c3ccco3)CCCC2C1c1ccco1 (stereo not drawn),0.1,8.4*,-6,0.1,94*,88*
CC(C)C(NC=C1C(=O)OC(C)(C)OC1=O)C(=O)O (stereo not drawn),1,-2,-15,0.3,65*,2
COC(=O)c1ccc(=O)n(Cc2ccc3c(c2)OCO3)c1,0,-2,21,0.6,40,98*
O=c1c2ccccc2nnn1CSc1ccccc1F,.,0,.,.,.,.
CCOC(=O)c1cnn(-c2nc(-c3cccc(F)c3)cs2)c1C(F)(F)F,0.8,4,.,0.3,72*,24
C=CCn1c(O)c(C(CC)=NCc2cccnc2)c(=O)[nH]c1=O,0.5,-2,-1,0.7,26,54*
COc1cc(/C=N/n2cnnc2)ccc1OC(=O)c1ccncc1,0.7,-3,-3,0.7,33,30
CC(C)Cn1c(-c2ccc(F)cc2)n[nH]c1=S,0.1,-1,-6,0.8,19,86*
Cc1c(Cl)cccc1N1C(=O)CC(N(O)c2ccccc2)C1=O (stereo not drawn),0.1,-1,-1,2.6*,-156,94*
COc1ccc(-n2cnnc2SCc2csc(-c3ccccc3)n2)cc1,0.3,-3,16,0.7,27,75*
CN(C)C(=C(C#N)C#N)N1CCN(c2ccc(Cl)c(Cl)c2)CC1,0.4,-1,.,0.4,64*,56*
Cc1cc(C)c2oc(-c3ccc(C)c(NC(=S)NC(=O)/C=C/c4ccco4)c3)nc2c1,0,-2,.,0.5,45,97*
O=C(c1ccccc1)C(CCC(CN1CCOCC1)C(=O)c1ccccc1)CN1CCOCC1 (stereo not drawn),0.3,-6,1,0.7,32,69*
Cn1c(SCc2nc3ccccc3c(=O)[nH]2)nnc1-c1ccco1,0.5,-2,16,1,-4,51*
COc1ccccc1-n1c(SCC(=O)NC2CCS(=O)(=O)C2)nc2cc([N+](=O)[O-])ccc21 (stereo not drawn),.,-2,.,.,.,.
SMILES,CYP2C19 act,MRP-1 activ,MRP reversal,CYP2C9 act,CYP2C9 inhib,CYP2C19 inh
COc1ccc(OC)c(-c2cc(C(=O)Nc3cccc(Cl)c3)no2)c1,1,-1,-12,2.2*,-117,-4
Cc1ccc(-c2nc3cnccn3c2Nc2ccccc2)o1,0.2,0,12,0.2,76*,83*
CC(=O)Oc1ccc2ccccc2c1C(NC(=O)Cc1ccccc1)c1ccccc1 (stereo not drawn),0.4,-2,.,0.3,67*,61*
O=C1c2ccccc2NC(c2ccccc2)N1/N=C/c1ccccc1 (stereo not drawn),0.7,-2,.,0.1,87*,34
CCN1CCN(C(=O)C2CCN(C(=O)c3cc4sccc4n3CC)CC2)CC1,1.1,0,-2,1,-3,-7
CCOC(=O)C(NC(=O)Nc1ccc(F)cc1)(OCC)C(F)(F)F (stereo not drawn),0.5,0,-4,0.8,19,50*
O=C(Nc1ccccc1N1CCN(C(=O)c2ccc(Cl)cc2)CC1)c1cccnc1,0.1,0,23,0.1,93*,88*
O=C(Nc1cccc(S(=O)(=O)N2CCOCC2)c1)[C@@H]1CCCN1S(=O)(=O)c1ccc(Cl)cc1,.,-2,.,.,.,.
Cc1ccc(C)c(OCC(=O)Nc2ccc3c(c2)OCO3)c1C,0.9,-1,-15,2.9*,-191,6
Cc1cccc(OCC(=O)Nc2ccc3c(c2)OCO3)c1C,0.7,-1,-1,1.6,-56,29
CCOC(=O)C1=NNC2C(=O)N(C3CCCCC3)C(=O)C12 (stereo not drawn),0.8,-1,2,0.9,8,25
CCC(C(=O)N1CCN(S(C)(=O)=O)CC1)c1ccccc1 (stereo not drawn),0.2,0,1,0.7,33,83*
Cc1cc(C(=O)CSc2nc3ccccc3c(=O)n2C)c(C)n1Cc1ccc2c(c1)OCO2,0.2,-1,1,0.2,85*,76*
NNC(=S)NCc1ccc2c(c1)OCO2,.,0,.,.,.,.
O=S(=O)(NC1CCCCC1)c1ccc(Br)cc1,0.2,1,-5,0.7,26,80*
Cc1cccc(NC(=O)N2CCC(NC(=O)c3ccccc3C)CC2)c1,1,0,24,1,-5,-1
CC1=C(C(=O)Nc2ccccc2)C(c2ccco2)n2ncnc2N1 (stereo not drawn),1.1,-1,-6,1.1,-6,-10
O=C1COc2ccc(C(=O)COC(=O)c3sc4ccccc4c3Cl)cc2N1,.,0,.,.,.,.
CCCCN(CC)C(=O)CSc1nc2ccccc2c(=O)n1CC1COc2ccccc2O1 (stereo not drawn),0.5,-4,2,0.3,74*,47
O=C(CN1CCN(Cc2ccccc2)C1=O)NCc1cccs1,0.7,-1,4,0.8,17,30
Cn1nc(C(=O)N2CCc3ccccc3C2)c2ccccc2c1=O,0.4,-1,14,0.5,54*,58*

# Screening results (PubChem BioAssay)
